{"source": "PubChem BioAssay (NCATS)", "key": {"MCC-13": {"system": "MCC-13", "assay": "qHTS assay to identify novel small-molecules to repurpose for Merkel cell carcinoma treatment (AID 1296009); further: nearly all actives have a fitted effect of over 60% in size", "details": "MCC and control cell lines, CellTiter-Glo viability, 72 h; series mostly up to 46 µM", "how_it_was_run": "(§1)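 Cells were treated for 72 hr at 37 degree celsius with compounds in 8- or 11-point dose response. Viability was read by CellTiter-Glo luminescence, normalized to no-cell (cytotoxicity) and DMSO controls.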"}, "MCC-26": {"system": "MCC-26", "assay": "qHTS assay to identify novel small-molecules to repurpose for Merkel cell carcinoma treatment (AID 1296009)", "details": "MCC and control cell lines, CellTiter-Glo viability, 72 h; series mostly up to 46 µM", "how_it_was_run": "as §1"}, "MKL-1": {"system": "MKL-1", "assay": "qHTS assay to identify novel small-molecules to repurpose for Merkel cell carcinoma treatment (AID 1296009)", "details": "MCC and control cell lines, CellTiter-Glo viability, 72 h; series mostly up to 46 µM", "how_it_was_run": "as §1"}, "UISO": {"system": "UISO", "assay": "qHTS assay to identify novel small-molecules to repurpose for Merkel cell carcinoma treatment (AID 1296009)", "details": "MCC and control cell lines, CellTiter-Glo viability, 72 h; series mostly up to 46 µM", "how_it_was_run": "as §1"}, "C33A": {"system": "C33A", "assay": "Primary qHTS to identify gynecologic anti-cancer compounds using libraries of approved drugs and bioactive compounds (AID 1345084)", "details": "Gynecologic cancer cell panel viability, ATPlite luminescence, 48 h; series mostly up to 57.5 µM", "how_it_was_run": "(§2)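 Cells, 1,000 per well, were allowed to settle for 16 h at 37 C before compound addition. Five concentrations were tested for 48 h, and viability was read by ATPlite luminescence after 15 min at room temperature.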"}, "CASKI": {"system": "CASKI", "assay": "Primary qHTS to identify gynecologic anti-cancer compounds using libraries of approved drugs and bioactive compounds (AID 1345084)", "details": "Gynecologic cancer cell panel viability, ATPlite luminescence, 48 h; series mostly up to 57.5 µM", "how_it_was_run": "as §2"}, "Es-2": {"system": "Es-2", "assay": "Primary qHTS to identify gynecologic anti-cancer compounds using libraries of approved drugs and bioactive compounds (AID 1345084)", "details": "Gynecologic cancer cell panel viability, ATPlite luminescence, 48 h; series mostly up to 57.5 µM", "how_it_was_run": "as §2"}, "HeLa": {"system": "HeLa", "assay": "Primary qHTS to identify gynecologic anti-cancer compounds using libraries of approved drugs and bioactive compounds (AID 1345084)", "details": "Gynecologic cancer cell panel viability, ATPlite luminescence, 48 h; series mostly up to 57.5 µM", "how_it_was_run": "as §2"}, "Hek293T": {"system": "Hek293T", "assay": "Primary qHTS to identify gynecologic anti-cancer compounds using libraries of approved drugs and bioactive compounds (AID 1345084)", "details": "Gynecologic cancer cell panel viability, ATPlite luminescence, 48 h, control line for the selectivity index; series mostly up to 57.5 µM", "how_it_was_run": "as §2"}, "JEG-3": {"system": "JEG-3", "assay": "Primary qHTS to identify gynecologic anti-cancer compounds using libraries of approved drugs and bioactive compounds (AID 1345084)", "details": "Gynecologic cancer cell panel viability, ATPlite luminescence, 48 h; series mostly up to 57.5 µM", "how_it_was_run": "as §2"}, "Tov-21-G": {"system": "Tov-21-G", "assay": "Primary qHTS to identify gynecologic anti-cancer compounds using libraries of approved drugs and bioactive compounds (AID 1345084)", "details": "Gynecologic cancer cell panel viability, ATPlite luminescence, 48 h; series mostly up to 57.5 µM", "how_it_was_run": "as §2"}, "Tov112D": {"system": "Tov112D", "assay": "Primary qHTS to identify gynecologic anti-cancer compounds using libraries of approved drugs and bioactive compounds (AID 1345084)", "details": "Gynecologic cancer cell panel viability, ATPlite luminescence, 48 h; series mostly up to 57.5 µM", "how_it_was_run": "as §2"}, "MKL-2": {"system": "MKL-2", "assay": "qHTS assay to identify novel small-molecules to repurpose for Merkel cell carcinoma treatment (AID 1296009)", "details": "MCC and control cell lines, CellTiter-Glo viability, 72 h; series mostly up to 46 µM", "how_it_was_run": "as §1"}, "NIH3T3": {"system": "NIH3T3", "assay": "qHTS assay to identify novel small-molecules to repurpose for Merkel cell carcinoma treatment (AID 1296009)", "details": "MCC and control cell lines, CellTiter-Glo viability, 72 h; at 44.8 µM (top of the series) unless noted", "how_it_was_run": "as §1"}, "WaGa": {"system": "WaGa", "assay": "qHTS assay to identify novel small-molecules to repurpose for Merkel cell carcinoma treatment (AID 1296009)", "details": "MCC and control cell lines, CellTiter-Glo viability, 72 h; series mostly up to 46 µM", "how_it_was_run": "as §1"}, "CAOV3": {"system": "CAOV3", "assay": "Primary qHTS to identify gynecologic anti-cancer compounds using libraries of approved drugs and bioactive compounds (AID 1345084)", "details": "Gynecologic cancer cell panel viability, ATPlite luminescence, 48 h; series mostly up to 57.5 µM", "how_it_was_run": "as §2"}, "OV90": {"system": "OV90", "assay": "Primary qHTS to identify gynecologic anti-cancer compounds using libraries of approved drugs and bioactive compounds (AID 1345084)", "details": "Gynecologic cancer cell panel viability, ATPlite luminescence, 48 h; series mostly up to 57.5 µM", "how_it_was_run": "as §2"}, "PA-1": {"system": "PA-1", "assay": "Primary qHTS to identify gynecologic anti-cancer compounds using libraries of approved drugs and bioactive compounds (AID 1345084)", "details": "Gynecologic cancer cell panel viability, ATPlite luminescence, 48 h; series mostly up to 57.5 µM", "how_it_was_run": "as §2"}, "SKOV3": {"system": "SKOV3", "assay": "Primary qHTS to identify gynecologic anti-cancer compounds using libraries of approved drugs and bioactive compounds (AID 1345084)", "details": "Gynecologic cancer cell panel viability, ATPlite luminescence, 48 h; series mostly up to 57.5 µM", "how_it_was_run": "as §2"}, "[1]": {"assay": "Drug repurposing screens with cells derived from glioblastoma tumor samples (AID 1345199)", "details": "GBM patient neurospheres viability, ATP luminescence, 48 h", "how_it_was_run": "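Four patient lines of CD133+ GBM neurospheres were screened at several concentrations; hits were retested in those lines plus three slower-growing GBM lines, using 48-hour treatment and ATP-based viability.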"}, "[2]": {"details": "at 45.9 µM (top of the series), tumour line B"}, "[3]": {"details": "at 45.9 µM (top of the series), tumour line D"}, "[4]": {"details": "at 46 µM (top of the series), tumour line A"}, "[5]": {"details": "at 46.1 µM (top of the series), tumour line C"}}, "note": "Results filed as inconclusive are left out. Where a call stands in place of a potency, no number is given. Values without a mark were called inactive. Active and inactive are the calls of the source. The call rests on the fitted dose curve; in most records, active means well fitted curve in the direction sought with a large enough effect; inconclusive means small, poorly fitted or top-dose-only effect, or another doubt; inactive means no such curve, though single readings can be large; an effect the other way counts as inactive or inconclusive. Wherever activity, negative = cell killing is given: nearly all actives have a fitted effect of over 40% in size. Wherever potency is given: nearly all actives have a fitted effect of over 40% in size. Wherever potency is given: potency means the concentration at half of the fitted maximal effect."}
{"smiles": "COc1cc2c(cc1OC)C(=O)C(CC1CCN(Cc3ccccc3)CC1)C2", "note": "(configuration not stated)", "values": [{"measurement": "Potency", "setting": "MCC-13", "value": "inactive"}, {"measurement": "Potency", "setting": "MCC-26", "value": "inactive"}, {"measurement": "Potency", "setting": "MKL-1", "value": "inactive"}, {"measurement": "Potency", "setting": "UISO", "value": "inactive"}, {"measurement": "Potency", "setting": "C33A", "value": "inactive"}, {"measurement": "Potency", "setting": "CASKI", "value": "inactive"}, {"measurement": "Potency", "setting": "Es-2", "value": "inactive"}, {"measurement": "Potency", "setting": "HeLa", "value": "inactive"}, {"measurement": "Potency", "setting": "Hek293T", "value": "inactive"}, {"measurement": "Potency", "setting": "JEG-3", "value": "inactive"}, {"measurement": "Potency", "setting": "Tov-21-G", "value": "inactive"}, {"measurement": "Potency", "setting": "Tov112D", "value": "inactive"}]}
{"smiles": "N[C@@H](CCC(=O)N[C@@H](CS)C(=O)NCC(=O)O)C(=O)O", "values": [{"measurement": "Potency", "setting": "MCC-13", "value": "inactive"}, {"measurement": "Potency", "setting": "MKL-1", "value": "inactive"}, {"measurement": "Potency", "setting": "MKL-2", "value": "inactive"}, {"measurement": "outcome", "setting": "NIH3T3", "value": "inactive [at 17.4 µM]"}, {"measurement": "Potency", "setting": "UISO", "value": "inactive"}, {"measurement": "Potency", "setting": "WaGa", "value": "inactive"}, {"measurement": "Potency", "setting": "C33A", "value": "inactive"}, {"measurement": "Potency", "setting": "CAOV3", "value": "inactive"}, {"measurement": "Potency", "setting": "CASKI", "value": "inactive"}, {"measurement": "Potency", "setting": "Es-2", "value": "inactive"}, {"measurement": "Potency", "setting": "HeLa", "value": "inactive"}, {"measurement": "Potency", "setting": "Hek293T", "value": "inactive"}, {"measurement": "Potency", "setting": "JEG-3", "value": "inactive"}, {"measurement": "Potency", "setting": "OV90", "value": "inactive"}, {"measurement": "Potency", "setting": "PA-1", "value": "inactive"}, {"measurement": "Potency", "setting": "SKOV3", "value": "inactive"}, {"measurement": "Potency", "setting": "Tov-21-G", "value": "inactive"}, {"measurement": "Potency", "setting": "Tov112D", "value": "inactive"}, {"measurement": "activity, negative = cell killing", "setting": "[1]; [2]", "value": -10.5, "unit": "%"}, {"measurement": "activity, negative = cell killing", "setting": "[1]; [3]", "value": -6.47, "unit": "%"}, {"measurement": "activity, negative = cell killing", "setting": "[1]; [4]", "value": -29.7, "unit": "%"}, {"measurement": "activity, negative = cell killing", "setting": "[1]; [5]", "value": 10.6, "unit": "%"}]}
{"smiles": "CN(C)/N=N/c1nc[nH]c1C(N)=O", "values": [{"measurement": "Potency", "setting": "MCC-13", "value": "inactive"}, {"measurement": "Potency", "setting": "MCC-26", "value": "inactive"}, {"measurement": "Potency", "setting": "MKL-1", "value": "inactive"}, {"measurement": "Potency", "setting": "CAOV3", "value": "inactive"}, {"measurement": "Potency", "setting": "JEG-3", "value": "inactive"}, {"measurement": "activity, negative = cell killing", "setting": "[1]; [2]", "value": -24.8, "unit": "%"}, {"measurement": "activity, negative = cell killing", "setting": "[1]; [3]", "value": -1.38, "unit": "%"}, {"measurement": "activity, negative = cell killing", "setting": "[1]; [4]", "value": -11.7, "unit": "%"}, {"measurement": "activity, negative = cell killing", "setting": "[1]; [5]", "value": -12, "unit": "%"}]}
{"smiles": "O=C(COc1ccc(Cl)cc1)N1CCN(Cc2ccc3c(c2)OCO3)CC1", "values": [{"measurement": "Potency", "setting": "MCC-13", "value": "inactive"}, {"measurement": "Potency", "setting": "MCC-26", "value": "inactive"}, {"measurement": "Potency", "setting": "MKL-1", "value": "inactive"}, {"measurement": "Potency", "setting": "UISO", "value": "inactive"}, {"measurement": "Potency", "setting": "C33A", "value": "inactive"}, {"measurement": "Potency", "setting": "CAOV3", "value": "inactive"}, {"measurement": "Potency", "setting": "CASKI", "value": "inactive"}, {"measurement": "Potency", "setting": "Es-2", "value": "inactive"}, {"measurement": "Potency", "setting": "HeLa", "value": "inactive"}, {"measurement": "Potency", "setting": "Hek293T", "value": "inactive"}, {"measurement": "Potency", "setting": "JEG-3", "value": "inactive"}, {"measurement": "Potency", "setting": "OV90", "value": "inactive"}, {"measurement": "Potency", "setting": "PA-1", "value": "inactive"}, {"measurement": "Potency", "setting": "SKOV3", "value": "inactive"}, {"measurement": "Potency", "setting": "Tov-21-G", "value": "inactive"}, {"measurement": "Potency", "setting": "Tov112D", "value": "inactive"}, {"measurement": "activity, negative = cell killing", "setting": "[1]; [2]", "value": -2.59, "unit": "%"}, {"measurement": "activity, negative = cell killing", "setting": "[1]; [3]", "value": -28.6, "unit": "%"}, {"measurement": "Potency", "setting": "[1]; tumour line A", "value": "20 µM (active)"}]}
